Bioassay records: PubChem BioAssay, Broad Institute
Sampled rows, rich in hits. Any-hit rate of the full collection: about 4.1%.
NSD2 inh: blocks human histone methyltransferase NSD2. AID 743445. O96028. actives 0.54% (n = 310,000). NSD2 peptide methylation, AlphaScreen, 120 min. inhibition, % at 12.5 µM; in the data active = inhibition above about 50%
HIV Env fusion: blocks HIV Env-driven cell-cell fusion; HeLa-JRFL Env/CEM21 cell fusion, luciferase; inhibition, % at 12.3 µM; actives 1.1% (n = 360,000); AID 651610;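 active = mean replicate inhibition score of at least 50 and every replicate individually at or above 50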
PglD inh: blocks C. jejuni PglD acetyltransferase activity. purified PglD enzyme, DTNB colorimetric CoA detection. inhibition, % at 12.5 µM. actives 0.098% (n = 360,000). AID 602405; in the data active = inhibition above about 16%, passing the limit was not always enough
Casp6 inh: inhibitors of human caspase-6 | purified caspase-6, Z-VEID-R110 cleavage fluorescence | inhibition, % at 12.5 µM | actives 0.53% (n = 350,000);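 active = mean inhibition across replicates at least about 35%, with every replicate also reaching that limit, limit read from the data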
Target sequence (P55212 24-179 limits assumed): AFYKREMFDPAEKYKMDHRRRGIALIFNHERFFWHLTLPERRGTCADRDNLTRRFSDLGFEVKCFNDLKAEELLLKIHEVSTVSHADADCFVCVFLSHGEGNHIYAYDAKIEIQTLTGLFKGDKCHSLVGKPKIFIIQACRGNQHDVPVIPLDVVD
Target sequence (P55212 194-293 limits assumed): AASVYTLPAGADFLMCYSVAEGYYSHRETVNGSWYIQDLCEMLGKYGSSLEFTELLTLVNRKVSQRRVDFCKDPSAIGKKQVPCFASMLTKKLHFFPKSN
ALR inh: inhibitors of human sulfhydryl oxidase ALR; P55789; AID 485317; inhibition, % (test concentration not listed); purified ALR, DTT oxidation, H2O2 HRP-luminol luminescence; actives 3.8% (n = 290,000);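 active = mean replicate inhibition above about 79%, with every replicate also reaching it, limit read from the data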
Target sequence (P55789 whole entry, looked up): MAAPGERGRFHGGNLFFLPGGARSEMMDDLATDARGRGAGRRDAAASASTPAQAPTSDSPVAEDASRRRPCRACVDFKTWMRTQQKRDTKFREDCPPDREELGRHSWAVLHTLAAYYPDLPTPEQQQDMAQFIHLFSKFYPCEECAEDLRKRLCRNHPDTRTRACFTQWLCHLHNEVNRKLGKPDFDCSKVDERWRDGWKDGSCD
CFTR F508del cor: CFTR F508del correction in bronchial cells; activity (quench increase), % at 7.58 µM; CFBE cells, YFP halide quenching; stimulated with forskolin plus potentiator P3; % fluorescence drop versus neutral controls; actives 0.36% (n = 350,000); AID 720511;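 active = mean added fluorescence quench of at least 8% versus neutral control, with both replicates also reaching 8%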;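 also: cells transiently co-express mutant CFTR-F508del with the halide-sensitive YFP; corrector assay measuring rescue of mutant channel to the surface after 24 h compound exposure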
Each line names hits and unclear results; the compound was inactive in the other large screens; [ ] = remark or other dose.

COc1ccc(NC(=O)CCNC(=O)c2ccco2)cc1S(=O)(=O)N(C)C	none
O=C(CSc1nnc2ccccn12)NC(=O)c1ccccc1Cl	Casp6 inh 39
COc1ccc2c3c([nH]c2c1)[C@H](CO)N(C(=O)Nc1ccc(F)cc1)CC31CN(C(=O)c2ccccc2F)C1	none (no result: NSD2 inh, HIV Env fusion, PglD inh, ALR inh)
CCOC(=O)C1=C(C)NC2=C(C(=O)CCC2)C1c1coc2ccccc2c1=O (stereo unspecified)	none (no result: NSD2 inh, HIV Env fusion)
CN(C)Cc1c(O)ccc2c3c(c(=O)oc12)CCCCC3	ALR inh 90 (no result: HIV Env fusion, PglD inh, Casp6 inh, CFTR F508del cor)
C[C@H]1CCCCO[C@H](CN(C)CC2CCCCC2)[C@@H](C)CN([C@@H](C)CO)C(=O)c2cc(NC(=O)NC3CCCCC3)ccc2O1	none (no result: NSD2 inh, Casp6 inh, ALR inh)
Oc1ccc(/C=N/Nc2ccc(Cl)nn2)c(O)c1O	Casp6 inh 48 (no result: NSD2 inh, ALR inh)
C[C@H]1CN([C@@H](C)CO)C(=O)Cc2cc(NC(=O)Cc3ccccc3)ccc2O[C@@H]1CN(C)Cc1ccc(C(=O)Nc2ccccc2N)cc1	none (no result: NSD2 inh, HIV Env fusion, PglD inh, ALR inh)
COc1ccc2c(/C=N/Nc3ccc(C(=O)O)cc3)c[nH]c2c1	ALR inh 88
O=C(O)C1CC(=O)N(c2ccc(F)cc2)C1 (stereo unspecified)	none (no result: Casp6 inh, CFTR F508del cor)
C[C@@H]1CN([C@@H](C)CO)C(=O)c2cc(NC(=O)CCCN(C)C)ccc2O[C@@H]1CN(C)Cc1ccc(C(F)(F)F)cc1	none (no result: NSD2 inh, ALR inh)
CCCCCCOc1ccc(OC(=O)c2ccncc2)cc1	HIV Env fusion 70 (no result: CFTR F508del cor)
COCCNC(=O)C[C@@H]1C[C@@H]2c3cc(NC(=O)c4cccnc4)ccc3O[C@@H]2[C@@H](CO)O1	none (no result: NSD2 inh, ALR inh)
CC(C(=O)NC(=O)NC1CCCCC1)N1CCN(c2ccccn2)CC1 (stereo unspecified)	none (no result: Casp6 inh, CFTR F508del cor)
C[C@@]12C(=O)N(Cc3ccco3)CC(=O)N1[C@H]1c3ccccc3OC[C@@H]1[C@@H]2c1ccccc1	HIV Env fusion 84 (no result: NSD2 inh)
CCOC(=O)CNc1nnc(SCC(=O)OCC)[nH]c1=O	ALR inh 100 (no result: HIV Env fusion, PglD inh, Casp6 inh, CFTR F508del cor)
COc1cc(/C=N/n2c(-c3ccccc3)n[nH]c2=S)ccc1O	ALR inh 99 (no result: PglD inh)
O=c1o[nH]c(-c2ccccc2)c1-c1ccccc1	ALR inh 89
COCC#Cc1ccc2c(c1)O[C@H](CN(C)S(=O)(=O)c1ccc(F)cc1)[C@H](C)CN([C@@H](C)CO)S2(=O)=O	none (no result: NSD2 inh, ALR inh)
Cc1cc(Cl)c(S(=O)(=O)N2CCCC2)cc1OCC(=O)NC1CCCCC1	HIV Env fusion 78.0 (no result: Casp6 inh, CFTR F508del cor)
C[C@@H]1CN([C@H](C)CO)C(=O)c2cccc(NC(=O)Nc3ccc(C(F)(F)F)cc3)c2O[C@H]1CN(C)S(=O)(=O)c1ccccc1	none (no result: NSD2 inh, PglD inh, Casp6 inh, ALR inh)
C[C@@H]1CN([C@H](C)CO)C(=O)c2c(c3ccccc3n2C)-c2ccccc2CO[C@@H]1CN(C)S(=O)(=O)c1cccc(F)c1	HIV Env fusion 95[16.7 µM] (no result: NSD2 inh, ALR inh)
Cc1csc(NC(=O)CSc2nncn2C)n1	none (no result: HIV Env fusion, Casp6 inh, CFTR F508del cor)
O=C(c1ccccc1)N(Cc1cccs1)C1CCS(=O)(=O)C1 (stereo unspecified)	none (no result: HIV Env fusion)
COc1cc(/C=N/NC(=O)C2COc3ccccc3O2)ccc1O (stereo unspecified)	ALR inh 99 (no result: PglD inh)
CN(C)CC(=O)Nc1ccc2c(c1)[C@H]1C[C@H](CC(=O)NCc3cccc(F)c3)O[C@@H](CO)[C@H]1O2	HIV Env fusion 64[16.7 µM] (no result: NSD2 inh, ALR inh)
Cn1c(=O)[nH]c(=O)c2c1nc(CN1CCOCC1)n2CCc1ccccc1	none (no result: HIV Env fusion, Casp6 inh, CFTR F508del cor)
O=C(NN=C1CCCC1)c1cc(-c2ccccc2)n[nH]1	ALR inh 96.8 (no result: PglD inh, Casp6 inh, CFTR F508del cor)
N#C[C@H]1[C@@H](c2ccccc2/C=C/c2ccccc2)[C@@H](CO)N1S(=O)(=O)c1cccc(F)c1	HIV Env fusion 58[16.7 µM] (no result: NSD2 inh, PglD inh, ALR inh)
O=C([C@@H]1N[C@@H]2c3ccc(C4=CCCC4)c(=O)n3C[C@@H]2[C@H]1CO)N1CCc2ccccc2C1	none (no result: NSD2 inh, HIV Env fusion, ALR inh)
O=C(NCc1ccc(F)cc1)C(Cc1ccccc1)NS(=O)(=O)c1cccs1 (stereo unspecified)	none (no result: ALR inh, CFTR F508del cor)
Cc1nn(C)cc1NC(=O)C[C@@H]1CC[C@H]2[C@H](COc3ccc(NC(=O)C4CCC4)cc3C(=O)N2C)O1	none (no result: NSD2 inh, PglD inh, Casp6 inh, ALR inh)
S=C(NCC1CCCO1)Nc1ccc(Nc2ccccc2)cc1 (stereo unspecified)	ALR inh 98.8 (no result: PglD inh, CFTR F508del cor)
Cc1ccc(-c2nnn(CC(=O)N(CC3CCCO3)C(C(=O)NC3CCCCC3)c3ccc(F)cc3)n2)o1 (stereo unspecified)	HIV Env fusion 116 (no result: Casp6 inh, CFTR F508del cor)
COc1ccc2c3c([nH]c2c1)[C@@H](CO)N(C(=O)c1cnccn1)CC31CCN(C(=O)c2cnccn2)CC1	none (no result: NSD2 inh, HIV Env fusion, PglD inh, ALR inh)
O=C(NC1CCCC1)c1ccc2c(c1)N(Cc1ccc(F)cc1)CCS2	none
CCCCn1c(NCc2ccncc2)nc2ccccc21	none
CCOc1cc(/C=C2/NC(=O)NC2=O)cc([N+](=O)[O-])c1O	ALR inh 94 (no result: PglD inh, Casp6 inh, CFTR F508del cor)
CC(C)NC(=O)N(C)C[C@H]1Oc2ccc(NC(=O)Cc3ccccc3)cc2C(=O)N([C@@H](C)CO)C[C@H]1C	none (no result: NSD2 inh, HIV Env fusion, ALR inh)
COC(=O)c1ccn(CC(=O)NC2CCCCC2)n1	ALR inh 94
CC(C(=O)NCC(=O)Nc1ccc(F)c(F)c1F)N1CCN(Cc2ccc(C#N)cc2)CC1 (stereo unspecified)	none
O=C(O)C(Cc1ccccc1)N1C(=O)/C(=C/C=C/c2ccco2)SC1=S (stereo unspecified)	NSD2 inh active, Casp6 inh 91.2 (no result: ALR inh)
O=C(NC1CC1)c1cccc(NC(=O)C2CCCCC2)c1	HIV Env fusion inconclusive (no result: NSD2 inh, ALR inh)
COc1cc(/C=C/C(=O)Nc2nnc(CC(C)C)s2)cc(OC)c1OC	HIV Env fusion 56.8 (no result: PglD inh, CFTR F508del cor)
COC(=O)/C=C/C(=O)N1CCN(c2ccccc2C)CC1	ALR inh 98
CCC(=O)N1[C@H](CO)[C@H]2c3ccccc3N(S(=O)(=O)c3ccccc3)C[C@H]21	none (no result: NSD2 inh, HIV Env fusion, ALR inh)
C[C@]12C(=O)N(c3cccc(Cl)c3)C(=O)N1[C@@H]1c3ccccc3OC[C@@H]1[C@H]2c1ccccc1	HIV Env fusion 56 (no result: NSD2 inh)
COCCOC(=O)N1C(=O)[C@@]2(c3ccccc31)[C@H](c1ccccc1OCCO)N1[C@H](c3ccccc3)[C@H](c3ccccc3)OC(=O)[C@H]1[C@@H]2C(=O)NC[C@H](O)c1ccccc1	none (no result: NSD2 inh, ALR inh)
O=C(NNC(=S)NC(=O)c1cccs1)c1ccc(O)cc1	none
COC(C(=O)N/N=C(\C)c1ccc(C)cc1)c1ccccc1 (stereo unspecified)	none
O=C(N/N=C/c1cccs1)c1cccc(NC(=O)c2ccccc2Cl)c1	CFTR F508del cor 9.5 (no result: PglD inh)
